A selection: hits, their analogues and other compounds. The true share with any hit is near 2.2%.
FUS suppressor: qHTS for Suppressors of FUS Proteinopathy: Primary screen using FUS-linked yeast assay. AID 1347120, 2019. Potency, µM (doses to about 76.6 µM), usual class: activators. S. cerevisiae FUS-expressing, growth rescue, OD600, 24 h. 0.24% of 390,000 active;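 also: plate controls were DMSO vehicle for no effect and reference control for full effect; nearly all actives have a fitted effect of over 55% in size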
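Toxicity suppression screen in FUS-yeast. Cells induced with 2% galactose, starting OD 0.005, treated 24hr at 30C with compounds at multiple final concentrations; growth by OD600.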
aSyn yeast inh: qHTS of alpha-syn Inhibitors. Potency, µM (titrated, usually from 46.1 µM), without a hit: top-dose growth rescue (activation), actives largely listed as activators. 0.14% of 370,000 active. Yeast expressing alpha-synuclein, growth rescue, BacTiter-Glo, 24 h; also: % of control where 0% means no effect; nearly all actives have a fitted effect of over 65% in size
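Rescue of yeast growth: cells expressing toxic alpha-synuclein, induced in galactose at OD600 0.02, incubated with compound 24 h at 30 C. ATP luminescence quantified growth; inhibitors of toxicity appear as activators.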
Abeta yeast res: qHTS for compounds that reverse cellular toxicity of Amyloid beta (A-beta) peptide in yeast: Primary Screen. AID 1347071, 2019. Potency, µM (titrated, usually from 46.1 µM), most hits filed as activators. 0.063% of 410,000 active. yeast expressing A-beta42, growth rescue, OD600, 48 h; response scale: 0% DMSO, 100% iron-clioquinol control; also: nearly all actives have a fitted effect of over 55% in size
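Yeast growth medium received pinned compounds, then yeast cells expressing toxic A-beta were added; plates incubated at 30 C for 48 hr. Growth read as absorbance at 600 nm, normalized to DMSO and equimolar FeCl3 plus clioquinol controls.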
ERG Ets-DNA blk: qHTS for Small Molecule Inhibitors of the ERG Ets/DNA interaction; Transcriptional regulator ERG (Homo sapiens), P11308; Potency, µM (series often up to 76.9 µM), without a hit: at the highest dose FP activity, negative = inhibition, usual class: inhibitors; fluorescence polarization, His-ERG Ets domain / labelled DNA; 0.028% of 370,000 active; active = well fitted inhibition curve with a large enough effect in the polarisation, with a control signal flat; inconclusive = small, poorly fitted or top-dose-only effect, or effect the other way, or a change in a side signal; inactive = no such curve, though single readings can be large or run the other way; the % refers to the polarisation;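 also: polarization taken with two DNA probes labelled with fluorescein and Texas red; % of control where 0% means no effect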
Target sequence (P11308 whole entry, looked up, the tested form may be a part): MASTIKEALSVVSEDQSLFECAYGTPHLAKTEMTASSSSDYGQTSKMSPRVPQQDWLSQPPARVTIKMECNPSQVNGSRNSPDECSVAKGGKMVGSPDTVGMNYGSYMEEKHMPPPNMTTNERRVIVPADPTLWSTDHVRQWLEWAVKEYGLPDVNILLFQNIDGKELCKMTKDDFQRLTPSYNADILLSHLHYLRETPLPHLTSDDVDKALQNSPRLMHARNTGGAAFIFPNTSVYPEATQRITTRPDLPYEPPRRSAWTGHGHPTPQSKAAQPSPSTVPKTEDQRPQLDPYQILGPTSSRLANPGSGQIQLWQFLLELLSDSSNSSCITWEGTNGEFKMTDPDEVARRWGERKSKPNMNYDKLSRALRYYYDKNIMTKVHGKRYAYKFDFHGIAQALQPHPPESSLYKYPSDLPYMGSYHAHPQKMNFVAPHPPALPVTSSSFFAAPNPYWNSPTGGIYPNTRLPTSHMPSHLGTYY
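His-tagged ERG Ets domain (1 uM in the protein solution; 300mM KCl, 50mM Tris-HCl, 1mM EDTA, 1mM DTT, pH 7.5) received compound, then a probe mix of 5 nM fluorescein-DNA and 100nM Texas-615-DNA. Fluorescence polarization was read for both dyes.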
TDP-43 yeast inh: qHTS of TDP-43 Inhibitors; 1.8% of 410,000 active; Potency, µM (series often up to 46.1 µM), inactives show top-dose growth rescue (activation), actives largely listed as activators; TDP-43 expressing yeast growth rescue, BacTiter-Glo, 24 h; also: % of control where 0% means no effect; nearly all actives have a fitted effect of over 50% in size
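Cell-based yeast growth screen: TDP-43 expression induced in galactose, inoculum OD600=0.02 after raffinose pregrowth to mid-log. Read-out BacTiter-Glo luminescence at 24 hr, 30 deg C; inhibition of toxicity seen as signal increase.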
Mito fusion act: qHTS Assay for Small Molecule Inhibitors of Mitochondrial Division or Activators of Mitochondrial Fusion. 0.23% of 320,000 active. S. cerevisiae fusion-defective mutant growth rescue, CellTiterGlo 48 h. Potency, µM (doses to about 46.1 µM), inactives show at the highest dose growth rescue (activation), usual class: activators; also: % of control where 0% means no effect; nearly all actives have a fitted effect of over 45% in size
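Growth-rescue viability read-out: after 48 h at the non-permissive 37C in glycerol/ethanol YPEG, yeast mitochondrial fusion mutants are measured by CellTiterGlo luminescence; compounds (23 nl pinned per well) restoring growth score as division inhibitors or fusion activators.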
* = called active by the depositor; i = inactive; ? = inconclusive; / = not tested or not shown; [ ] = dose if it differs, or a comment. Unless noted, calls follow the shape of the dose curve; as a rule, active = well fitted curve in the direction sought with a large enough effect; inconclusive = small, poorly fitted or top-dose-only effect, or another doubt; inactive = no such curve, though single readings can be large; an effect the other way counts as inactive or inconclusive. Potency is read from the fitted curve at half-maximal effect.

SMILES	FUS suppressor	aSyn yeast inh	Abeta yeast res	ERG Ets-DNA blk	TDP-43 yeast inh	Mito fusion act
CCCCOc1ccc(C(=O)Oc2ccc(C)nc2)cc1	i	-13%	i	-5%	-8%	-9%
O=C(CC(=O)c1ccccn1)c1ccccc1	/	13µM*	?	20%	?	/
COc1cc(C(=O)OCC(=O)Nc2ccc3c(c2)OC(F)(F)O3)ccc1OCc1c(C)noc1C	i	1%	i	1%	35µM*	3%
CCCCOCCCNC(=O)C[C@@H]1C(=O)N2CCCC3=C2[C@@]1(C(=O)OCC)CCC3	i	/	/	/	/	/
Cc1ccc(NC(=O)N2CC3CCCN3c3ccccc32)cc1Cl (centres undefined)	i	/	i	-3%	?	/
COc1ccccc1N1CCN(C(CNC(=O)C(=O)NCCc2ccccc2)c2cccnc2)CC1 (centres undefined)	i	/	i	-5%	12%	/
CC(C)(C)NC(=O)C(c1ccnc2ccccc12)n1c(=O)c(-c2cc3ccccc3[nH]2)nc2ccccc21 (centres undefined)	?	?	i	/	14%	/
O=c1oc2cc(O)ccc2cc1-c1ccccc1	i	8%	/	-7%	16µM*	20%
COc1ccccc1/C=C/c1nc(S(=O)(=O)c2ccccc2)c(N2CCC(C(N)=O)CC2)o1	i	-1%	i	13%	-24%	35µM*
Cc1nc(-c2ccc(F)cc2)sc1CCNC(=O)Cc1ccc(F)cc1	i	/	i	4%	?	/
CCOc1ccc2c3c(c(=O)oc2c1OCC)CCCC3	i	-2%	i	-4%	22µM*	0%
CCCCNc1ccc(-c2nc(-c3ccccc3)no2)cc1[N+](=O)[O-]	i	/	i	-1%	-2%	/
O=C(Nc1noc2ccccc12)c1c(F)cccc1F	i	/	i	-2%	-3%	/
CCCCOc1ccc(C(=O)NNC(=S)NC(=O)CC)cc1	i	-14%	i	5%	?	-30%
O=C(N[C@@H]1C/C=C\C[C@H](CC(=O)N(CCO)Cc2ccccc2)C(=O)N[C@@H](Cc2c[nH]c3ccccc23)COC1=O)OCC1c2ccccc2-c2ccccc21	?	2%	i	0%	24%	/
CCCCNC(=O)C[C@@H]1C[C@@]2(C(=O)OCC)CCCC=C2N(CCC2=CCCCC2)C1=O	i	0%	i	/	35µM*	/
COc1ccc(N2CCN(C(=O)c3ccc(N(C)S(=O)(=O)c4ccc(C)cc4)cc3)CC2)cc1	?	2%	i	-3%	13µM*	10%
O=C(COC(=O)c1ccc(-c2ccc([N+](=O)[O-])cc2)o1)NC(=O)NC12CC3CC(CC(C3)C1)C2	/	-2%	?	-12%	?	10µM*
Cc1ccc(O)c(N=NC2=C(O)CC(C)(C)CC2=O)c1	/	7.1µM*	?	4%	12%	4%
c1ccc(-c2nnc(N3CCCC3)nc2-c2ccccc2)cc1	i	-7%	i	0%	18µM*	29%
COc1ccc(CN(C)S(=O)(=O)c2nnc(NC(=O)C(C)C)s2)cc1OC	i	/	i	1%	4%	/
CC(=O)c1cccc(NC(=O)c2sc(Cl)nc2C)c1	i	5%	i	7%	?	2%
COc1ccc(CC(=O)NC2CCCc3ccccc32)cc1 (centres undefined)	i	-1%	i	-1%	18µM*	3%
CSCCCNC(=O)c1cn(C(C)c2ccccc2)nn1 (centres undefined)	i	/	/	/	/	/
NC1=C(Br)C(=O)c2ncccc2C1=O	/	-6%	i	-9%	11µM*	/
SMILES	FUS suppressor	aSyn yeast inh	Abeta yeast res	ERG Ets-DNA blk	TDP-43 yeast inh	Mito fusion act
CC(C)CNc1ncnc2onc(-c3ccc(Cl)cc3)c12	i	/	i	1%	11µM*	/
CC1CCCC(C)N1C(=O)CSc1nc2ccccc2s1 (centres undefined)	i	/	i	3%	7.9µM*	4%
Cc1cccc(N2CCN(c3ncnc4c3nc3n4CCCCC3)CC2)c1C	i	/	i	2%	22µM*	/
O=C(NCc1ccccc1)Nc1ccccc1C(=O)N1CCCC1	i	/	/	/	/	/
CCOc1ccc(NC(=O)Cn2c(=O)n(Cc3ccc4c(c3)OCO4)c(=O)c3ccc(C(=O)NC4CCCCC4)cc32)cc1	i	0%	i	-3%	13%	/
Cc1ccccc1OCC(=O)NCC(=O)OCc1cccc2ccccc12	/	3%	/	/	/	/
CC1CC1c1ccc(/C=C(\C#N)C(=O)Nc2ccccc2Cl)o1 (centres undefined)	/	17%	i	-4%	11µM*	20%
O=C1C2C=CC=CC2=NC(=S)N1CCN1CCC(=C(c2ccc(F)cc2)c2ccc(F)cc2)CC1 (centres undefined)	/	-14%	/	/	/	5.8µM*
CC[C@]12c3[nH]c4ccc(OC)cc4c3CCN1C(=O)C(CC(=O)NC/C=C(\C)CCC=C(C)C)C[C@@H]2C(=O)N1CCN(C(=O)C2CC2)CC1 (some centres undefined)	?	1%	i	13%	4%	/
C=C(C)COc1ccc(-c2ncncc2-c2ccc(Br)cc2)c(O)c1	i	-11%	i	5%	8%	-20%
CC(C)(C)c1ccc(OCCn2c(CCNC(=O)C3CCCCC3)nc3ccccc32)cc1	/	-40%	/	/	/	/
CCn1c2ccccc2c2nnc(SCc3ccccc3)nc21	i	-18%	i	-4%	25µM*	16µM*
Cc1ccnc(Nc2nc(-c3ccc(Cl)cc3)cs2)c1	i	-18%	i	11%	/	0%
COc1ccccc1C(C(=O)NC1CCCC1)N(C(=O)c1csnn1)C1CC1 (centres undefined)	i	3%	i	8%	-11%	3.2µM*
COCOCCn1cc(CN2CCS(=O)(=O)N(Cc3ccc(-c4ccc(Cl)c(Cl)c4)cc3)C(C(C)C)C2=O)nn1 (centres undefined)	?	?	i	/	35µM*	/
O=c1oc2ccccc2c2oc3cc(O)c(O)cc3c12	8.9µM*	2%	i	14%	-16%	4%
COC(=O)c1ccc2c(c1O)C(=O)c1ccccc1C2=O	i	2%	i	1%	7.9µM*	-10%
O=C(O)C1=C(C2CCCCC2)C(=O)c2ccccc21	/	14%	i	3%	0%	/
O=C(N/N=C/c1ccc(Cl)cc1)Nc1ccccc1	i	12%	i	-1%	2.8µM*	-7%
Cc1nc2ccccc2c2nc3ccccc3n12	i	?	i	/	13µM*	-3%

Screening results: PubChem BioAssay, National Center for Advancing Translational Sciences (NCATS)
